Screening results deposited in PubChem by National Center for Advancing Translational Sciences (NCATS).
BAZ2B inh: inhibitors of human BAZ2B bromodomain. Potency, µM (doses to about 114 µM), for the others: at the highest dose activity change, negative = inhibition, actives largely listed as inhibitors. hit rate 4.4% among 360,000. AlphaScreen BAZ2B-H3K14Ac peptide displacement. Q9UIF8; note: % is set by controls: 0 for no effect and ±100 for the full control effect; nearly all actives have a fitted effect of over 60% in size
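In this displacement format the biotinylated H3(5-23) peptide acetylated at Lys14 serves as ligand at 50 nM, with BAZ2B at 50 nM in PBS pH 7.4 containing 0.01% Tween-20. Donor and acceptor beads are 10 ug/mL final.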
JMJD2A Tudor inh: JMJD2A Tudor domain (human) inhibition; O75164; AlphaScreen JMJD2A-Tudor / H3K4me3 peptide binding; Potency, µM (titrated, usually from 114 µM), for the others: at the highest dose activity change, negative = inhibition, actives largely listed as inhibitors; hit rate 4.4% among 390,000; note: % is set by controls: 0 for no effect and ±100 for the full control effect; nearly all actives have a fitted effect of over 50% in size
G9a block: blocks human histone lysine methyltransferase G9a | hit rate 8.8% among 350,000 | AID 504332 | Potency, µM (series often up to 102 µM), without a hit: at the top dose activity, negative = inhibition, hits mostly inhibitors | Q96KQ7 | G9a H3K9 monomethylation, AlphaScreen, 2 h; note: % is set by controls: 0 for no effect and ±100 for the full control effect; nearly all actives have a fitted effect of over 75% in size
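Enzyme 20 nM + cpd, 15 min RT; add b-H3K9 pep 500 nM / SAM 20 uM; 2 h RT; anti-H3K9me1 Ab 0.5 ug/mL + SA donor / anti-rabbit acceptor beads 20 ug/mL each, 10 min; AlphaScreen read.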
VDR inhibitor: inhibitors of human vitamin D receptor. AID 504847. P11473. VDR-SRC2-3 peptide fluorescence polarization, 2 h. Potency, µM, for inactives: max response, negative = inhibition, most hits filed as inhibitors. hit rate 0.93% among 400,000; note: % is set by controls: 0 for no effect and ±100 for the full control effect
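VDR–SRC2-3 interaction, FP format. Cmpds 23 nl via pintool, brief spin, 2 h ambient incubation.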
HP1b chromo inh: blocks HP1-beta chromodomain binding to methylated histone tails | AlphaScreen HP1-beta / biotin-H3K9me3 peptide binding | Potency, µM (highest dose often 114 µM), for the others: top-dose activity change, negative = inhibition, hits mostly inhibitors | hit rate 0.56% among 390,000 | AID 540317; note: nearly all actives have a fitted effect of over 70% in size
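HP1-beta protein (50 nM final) preincubated 30 min at room temperature with biotinylated H3(1-18)K9me3 peptide (50 nM) in PBS pH 7.4, 0.01% Tween-20, then compound added for 30 min. AlphaScreen streptavidin donor/nickel chelate acceptor beads (10 ug/mL final), 30 min dark, luminescence read.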
PLK1 PBD block: inhibitors of human PLK1 polo-box domain binding; P53350; Plk1 PBD binding of FITC phosphopeptide, fluorescence polarization; Potency, µM, for the others: max response, negative = inhibition, hits mostly inhibitors; hit rate 2.8% among 360,000; note: series mostly up to about 57 µM; % is set by controls: 0 for no effect and ±100 for the full control effect; nearly all actives have a fitted effect of over 65% in size
Target sequence (P53350 whole entry, looked up, the tested form may be a part): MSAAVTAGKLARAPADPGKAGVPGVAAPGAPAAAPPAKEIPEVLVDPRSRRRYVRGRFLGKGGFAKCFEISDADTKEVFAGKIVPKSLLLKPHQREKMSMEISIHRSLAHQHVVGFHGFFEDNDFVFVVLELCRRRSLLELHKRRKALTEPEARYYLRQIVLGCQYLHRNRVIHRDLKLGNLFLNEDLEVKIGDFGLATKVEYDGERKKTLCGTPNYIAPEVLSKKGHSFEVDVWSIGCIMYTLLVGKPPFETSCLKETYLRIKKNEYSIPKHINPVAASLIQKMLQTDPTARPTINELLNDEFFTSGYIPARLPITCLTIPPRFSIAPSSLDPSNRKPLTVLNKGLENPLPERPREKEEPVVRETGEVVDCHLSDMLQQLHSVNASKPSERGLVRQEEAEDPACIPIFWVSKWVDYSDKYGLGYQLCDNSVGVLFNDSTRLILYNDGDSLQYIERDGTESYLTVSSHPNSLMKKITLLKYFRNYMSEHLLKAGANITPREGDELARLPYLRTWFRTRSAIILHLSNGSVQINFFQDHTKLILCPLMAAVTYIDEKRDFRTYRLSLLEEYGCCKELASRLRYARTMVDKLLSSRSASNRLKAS
Starred values were filed as active, the others as inactive; [ ] = dose if it differs, or a comment. Sampled rows, rich in hits. Any-hit rate of the full collection: about 11%. Calls come from the whole dose curve; as a rule, active = well fitted curve in the direction sought with a large enough effect; inconclusive = small, poorly fitted or top-dose-only effect, or another doubt; inactive = no such curve, though single readings can be large; an effect the other way counts as inactive or inconclusive. Potency is the fitted concentration of half-maximal effect.

Screening O=C(c1ccccc1F)N1CCN(Cc2ccc3c(c2)OCO3)CC1 returned BAZ2B inh 45µM*, JMJD2A Tudor inh 0.89µM*, G9a block -5%[0.501 µM], VDR inhibitor 5%, HP1b chromo inh 40µM* and PLK1 PBD block -5%.
`Cc1cc(C)cc(NC(=O)c2cc(S(=O)(=O)N3CCCCCC3)cn2C)c1` gave BAZ2B inh 2%, JMJD2A Tudor inh -4%, G9a block -4%[59 µM], VDR inhibitor 11% and HP1b chromo inh 29%[57 µM].
Screening CCN(CC)CCN1CCN(c2cncc(-c3ccc4ccccc4c3)n2)CC1 returned PLK1 PBD block -17%.
`CC(Oc1ccc(F)cc1)C(=O)Nc1cc(C(F)(F)F)ccc1-n1cncn1` (stereo not drawn) gave BAZ2B inh 8%, JMJD2A Tudor inh -1%, G9a block 56µM*, VDR inhibitor -11%, HP1b chromo inh 33% and PLK1 PBD block -5%.
Screening COc1ccc(/C=N/Nc2ccc(C(F)(F)F)cc2[N+](=O)[O-])cc1O returned BAZ2B inh inconclusive, JMJD2A Tudor inh 89µM*, G9a block inconclusive, VDR inhibitor -15%, HP1b chromo inh inconclusive and PLK1 PBD block inconclusive.
For Cn1c[n+](C)cc1/C=N/O the results were BAZ2B inh 89µM*, JMJD2A Tudor inh 50µM*, G9a block 40µM*, VDR inhibitor -9%, HP1b chromo inh 8% and PLK1 PBD block 2%.
COc1ccc(C2=NN(C(=O)CN3CCCCC3)C(c3ccc(C)cc3)C2)cc1 (stereo not drawn) was read as BAZ2B inh -22%, JMJD2A Tudor inh -35%, G9a block 26%[12.7 µM], VDR inhibitor 2%, HP1b chromo inh 5% and PLK1 PBD block -7%.
`C#CCOCCOCCOCCNc1nc(N2CCN(C(=O)[C@H](CCCCN)n3cc(CC(C)O)nn3)CC2)nc(N2CCN(C(=O)[C@H](CCCCN)n3cc(CC(C)O)nn3)CC2)n1` (stereo partly drawn) gave BAZ2B inh -34%, JMJD2A Tudor inh -15%, G9a block -3%[2.33 µM], VDR inhibitor -4%, HP1b chromo inh 38% and PLK1 PBD block -2%.
For Cc1ccc(N2CC(NC(=O)C(=O)c3c(C)[nH]c4ccccc34)CC2=O)cc1C (stereo not drawn) the results were BAZ2B inh -20%, JMJD2A Tudor inh -24%, G9a block inconclusive, VDR inhibitor -1%, HP1b chromo inh 16% and PLK1 PBD block -2%.
O=C(C[C@H]1C(=O)N(Cc2ccccc2)C[C@@H]1c1ccc(Br)cc1)Nc1ccc(Br)cc1 was read as PLK1 PBD block 0%.
Screening CC1(C)c2cc(O)ccc2OC1N1CCOCC1 (stereo not drawn) returned BAZ2B inh -13%, JMJD2A Tudor inh -11%, G9a block 8.9µM*, VDR inhibitor -2%, HP1b chromo inh 42% and PLK1 PBD block -6%.
Screening COc1cc(C2Oc3nc(SC)nnc3-c3ccccc3N2C(C)=O)cc(Cl)c1OC (stereo not drawn) returned BAZ2B inh -19%, JMJD2A Tudor inh -28%, G9a block -6%[59 µM], VDR inhibitor -14% and HP1b chromo inh 7%.
CCN(CC)CCCN(C(=O)c1ccccc1F)c1nc(-c2ccc(OC)cc2)cs1 was read as BAZ2B inh inconclusive, JMJD2A Tudor inh inconclusive, VDR inhibitor 8%, HP1b chromo inh 18% and PLK1 PBD block -9%.
`CCOC(=O)N1CCC(N2CCN(c3ccccc3)CC2)CC1` gave BAZ2B inh -36%, JMJD2A Tudor inh -21%, G9a block -86%, VDR inhibitor -4%, HP1b chromo inh 19% and PLK1 PBD block -6%.
`CCCC(=O)Nc1nnc(SCc2cc(=O)c3ccc(C)cc3[nH]2)s1` gave BAZ2B inh -1%, JMJD2A Tudor inh -5%, G9a block -36%[59 µM], VDR inhibitor 15% and HP1b chromo inh 13%[57 µM].
`O=C(O)/C=C\c1ccc(O)c(O)c1` gave G9a block 2.5µM* and VDR inhibitor 1%.
